According to PubChem BioAssay AID2242 (National Center for Advancing Translational Sciences (NCATS), 2010):
Several values for one entry are separate records, joined by “and”; a condition that tells them apart may be missing. Identical values can stand only once. Hit rate of the full screen: of about 200,000 compounds, about 720 (0.36%) were called active. Not shown: some 8% with an inconclusive outcome. The call rests on the fitted dose curve; in most records, active means well fitted activation curve with a large enough effect; inconclusive means small, poorly fitted or top-dose-only effect, or effect the other way, or another doubt; inactive means flat fitted curve, though single readings scatter. Some of the results follow.

target: Lysosomal alpha-glucosidase (Homo sapiens) (UniProt P10253); experiment: qHTS Assay for Activators of Human alpha-Glucosidase as a Potential Chaperone Treatment of Pompe Disease; conditions: purified enzyme, 4-MU-alpha-glucoside fluorescence, 20 min; series mostly up to 76.9 µM; further: nearly all actives have a fitted effect of over 80% in size
In short: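 Compounds titrated up to 77 uM against 4 nM enzyme and 400 uM methylumbelliferyl substrate at room temperature, 20 min, pH 5.0. Basic stop, then 4-methylumbelliferone fluorescence (365/440 nm) normalized to no-enzyme and enzyme controls; Hill-equation AC50.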
Potency means the concentration at half of the fitted maximal effect.

Row | Compound | Potency
1 | O=C(O)c1cc2c(ccc3ccccc32)oc1=O | 35.5 µM (active)
2 | CC(OC(=O)c1cc2c(ccc3ccccc32)oc1=O)c1nc2ccccc2s1 (configuration not stated) | 28.2 µM (active)
3 | COC(=O)C1=CN(Cc2ccc(OC)cc2)C=C(C(=O)OC)C1c1ccsc1 | 25.1 µM (active)
4 | C=CCn1c(-c2cccs2)nc2nc3ccccc3nc21 | 35.5 µM (active)
5 | Cc1cccc(S(=O)(=O)Nc2ccc(-c3nc4ccc(C)cc4s3)cc2)c1 | 31.6 µM (active)
6 | Cc1cccn2c(=O)c3cc(C(=O)N4CCN(C(=O)c5ccco5)CC4)n(C)c3nc12 | 35.5 µM (active)
7 | CCc1cc2c3c(c(=O)oc2cc1O)CCCC3 | 28.2 µM (active)
8 | COc1cc2nc(N3CCN(C(=O)C4CCCO4)CC3)nc(N)c2cc1OC (configuration not stated) | 35.5 µM (active) and 39.8 µM (active)
9 | N#Cc1c(C(F)(F)F)cc(-c2cccs2)nc1SCc1cccnc1 | 35.5 µM (active)
10 | C=CCn1c(-c2ccc(OC)cc2)nc2nc3ccccc3nc21 | 35.5 µM (active)
11 | COCCCn1cnc2oc3nc4ccccc4nc3c2c1=O | 35.5 µM (active)
12 | CCC(C)n1c(-c2cccs2)nc2nc3ccccc3nc21 (configuration not stated) | 35.5 µM (active)
13 | COc1cc2nc(N3CCN(C(=O)C4COc5ccccc5O4)CC3)nc(N)c2cc1OC (configuration not stated) | 39.8 µM (active)
14 | COc1cc2nc(N(C)CCCNC(=O)C3CCCO3)nc(N)c2cc1OC (configuration not stated) | 35.5 µM (active)
15 | CC(C)Cn1c(-c2cccs2)nc2nc3ccccc3nc21 | 35.5 µM (active)
16 | O=C(O)C(=O)/C(=C\c1cccc(Cl)c1)c1ccc2ccccc2n1 | 28.2 µM (active)
17 | Cc1cccn2c(=O)c3cc(C(=O)NCCCN4CCCC4=O)n(C)c3nc12 | 35.5 µM (active)
18 | CC(C)c1cc(NCCCN2CCOCC2)n2c(nc3ccccc32)c1C#N | 31.6 µM (active)
19 | Cc1[nH]c2ccccc2c1C(O)CN1CCN(c2cccc(C(F)(F)F)c2)CC1 (configuration not stated) | 35.5 µM (active)
20 | CC1(C)CN(c2ccc(-c3ccnc4ncnn34)cc2)C1=O | 28.2 µM (active)
21 | COc1ccc(-c2cn3cccnc3n2)cc1 | 35.5 µM (active)
22 | O=C(c1cc2c(ccc3ccccc32)oc1=O)N1CCCC1 | 31.6 µM (active)
23 | Cc1ccc(-c2cc(C(=O)NCCCn3ccnc3)c3ccccc3n2)s1 | 28.2 µM (active)
24 | CCOC(=O)c1cc2c(ccc3ccccc32)oc1=O | 35.5 µM (active)

Row | Compound | Potency
25 | COC(=O)C1=CN(Cc2ccc(OC)cc2)C=C(C(=O)OC)C1c1cccs1 | 25.1 µM (active)
26 | Cc1ccc(Cn2cccc(-c3nc4ccccc4s3)c2=O)cc1 | 28.2 µM (active)
27 | N=c1oc2cc(O)ccc2cc1C(=O)Nc1nc2ccccc2s1 | 35.5 µM (active)
28 | CCOC(=O)c1cccc(-n2c(-c3ccc(OC)cc3)nc3nc4ccccc4nc32)c1 | 5.01 µM (active)
29 | Cc1cccc(-n2c3nc(=O)[nH]c(=O)c-3cc3c(C)nn(-c4ccccc4)c32)c1 | 20 µM (active)
30 | FC(F)(F)Oc1ccc(-c2cn3cccnc3n2)cc1 | 35.5 µM (active)
31 | CC(=O)Nc1cc2c(ccc3ccccc32)oc1=O | 25.1 µM (active)
32 | Nc1cc(C(=O)O)c(Oc2ccc(Cl)cc2Cl)cc1C(=O)O | 35.5 µM (active)
33 | O=c1oc2cc(O)ccc2c2c1CCCC2 | 35.5 µM (active)
34 | N=c1oc2cc(O)ccc2cc1C(=O)Nc1ccccn1 | 35.5 µM (active)
35 | COc1cc(=O)n(C)c2cc(N(C)C)ccc12 | 31.6 µM (active)
36 | O=C(NCCc1ccccc1)c1cnc2ccccn2c1=O | 25.1 µM (active)
37 | Cc1ccc2nc3c(cc(C(=O)NCCCn4ccnc4)n3C)c(=O)n2c1 | 35.5 µM (active)
38 | COc1ccc(-c2c(C#N)c(N)nc3c2CCc2ccccc2-3)cc1OC | 35.5 µM (active)
39 | O=c1c(-c2nc3ccccc3s2)cccn1Cc1ccc(Cl)cc1 | 10 µM (active)
40 | Cc1ccc(-c2cn3cccnc3n2)cc1 | 35.5 µM (active)
41 | CCCn1c(-c2cccs2)nc2nc3ccccc3nc21 | 35.5 µM (active)
42 | CC(=O)Nc1cc2ccc(OC(C)=O)cc2oc1=O | 35.5 µM (active)
43 | Cc1ccc(-n2c3nc(=O)[nH]c(=O)c-3cc3c(C)nn(-c4ccccc4)c32)c(C)c1 | 25.1 µM (active)
44 | O=c1c(-c2nc3ccccc3s2)cccn1Cc1ccccc1 | 39.8 µM (active)
45 | Cc1cc(NCCCN2CCOCC2)n2c(nc3ccccc32)c1C#N | 31.6 µM (active)
46 | Cc1cccc(-n2c3nc(=O)[nH]c(=O)c-3cc3c(C)nn(-c4ccccc4)c32)c1C | 22.4 µM (active)
47 | O=c1c(-c2nc3ccccc3s2)cccn1Cc1ccc(Cl)c(Cl)c1 | 28.2 µM (active)
